The supplement of paper PMC11732987, “Enantioselective OTUD7B fragment discovery through chemoproteomics screening and high-throughput optimisation” (Communications Chemistry, 2025)

Columns and labels:
Experiment in all cases: log2 ratio of Biotin-Ahx-Ub-VS probe labelling (fragment/DMSO); higher = less target engagement (more negative = stronger competition), active = hit call of the paper (q ≤ 0.05, log2 ratio ≤ -1)
Conditions in all cases: compound concentration: 200 uM; treatment time: 3 h
USP19 = target: T1, USP19 (UniProt O94966)
T1 sequence (whole entry): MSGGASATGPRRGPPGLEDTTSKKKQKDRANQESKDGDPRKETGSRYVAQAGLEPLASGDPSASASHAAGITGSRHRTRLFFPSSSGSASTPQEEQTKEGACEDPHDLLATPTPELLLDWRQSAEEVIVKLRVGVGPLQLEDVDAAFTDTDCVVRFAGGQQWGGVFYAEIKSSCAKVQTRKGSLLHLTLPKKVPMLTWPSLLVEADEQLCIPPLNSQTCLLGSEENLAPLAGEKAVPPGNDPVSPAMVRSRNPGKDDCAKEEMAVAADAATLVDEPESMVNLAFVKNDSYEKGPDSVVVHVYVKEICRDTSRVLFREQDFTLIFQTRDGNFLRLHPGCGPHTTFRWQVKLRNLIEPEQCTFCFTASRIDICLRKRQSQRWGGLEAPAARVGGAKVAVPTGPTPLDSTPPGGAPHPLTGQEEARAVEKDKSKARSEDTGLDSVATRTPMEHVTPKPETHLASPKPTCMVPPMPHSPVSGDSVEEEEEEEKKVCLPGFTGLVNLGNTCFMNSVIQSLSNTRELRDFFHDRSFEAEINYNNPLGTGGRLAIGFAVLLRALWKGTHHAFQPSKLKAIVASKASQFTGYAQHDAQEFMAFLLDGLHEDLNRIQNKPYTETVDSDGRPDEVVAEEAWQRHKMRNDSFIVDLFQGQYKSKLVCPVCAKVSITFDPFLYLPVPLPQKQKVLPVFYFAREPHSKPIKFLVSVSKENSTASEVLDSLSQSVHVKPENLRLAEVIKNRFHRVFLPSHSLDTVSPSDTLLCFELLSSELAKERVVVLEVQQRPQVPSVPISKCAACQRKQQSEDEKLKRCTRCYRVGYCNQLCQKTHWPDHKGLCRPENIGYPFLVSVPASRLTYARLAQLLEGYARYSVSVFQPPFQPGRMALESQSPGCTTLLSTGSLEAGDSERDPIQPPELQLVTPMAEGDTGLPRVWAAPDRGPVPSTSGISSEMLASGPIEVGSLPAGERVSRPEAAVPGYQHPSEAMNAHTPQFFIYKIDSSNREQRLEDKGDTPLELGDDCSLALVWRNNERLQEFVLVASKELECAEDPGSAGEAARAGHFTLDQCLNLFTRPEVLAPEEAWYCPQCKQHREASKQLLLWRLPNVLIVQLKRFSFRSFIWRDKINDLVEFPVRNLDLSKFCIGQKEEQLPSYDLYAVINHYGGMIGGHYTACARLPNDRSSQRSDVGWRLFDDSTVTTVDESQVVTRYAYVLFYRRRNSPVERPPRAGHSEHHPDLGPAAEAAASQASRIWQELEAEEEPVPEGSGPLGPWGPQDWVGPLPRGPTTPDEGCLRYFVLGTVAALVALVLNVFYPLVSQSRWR
Outline: (§1)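 HEK293T lysate (495 µg per sample, in Tris/CHAPS/IGEPAL buffer with protease inhibitors) was exposed in triplicate for 3 h to fragment at 200 µM or to vehicle, then to Biotin-Ahx-Ub-VS at 0.5 µM final for 1 h. Labelled DUBs were enriched on NeutrAvidin, digested with LysC and trypsin, and analysed by diaPASEF LC-MS/MS. Spectronaut label-free quantities were normalised to the global median, and values are average log2 ratios of fragment over vehicle from an unpaired t-test. Only proteins with ≥2 unique peptides were used.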

USP22 = target: T2, USP22 (UniProt Q9UPT9)
T2 sequence (whole entry): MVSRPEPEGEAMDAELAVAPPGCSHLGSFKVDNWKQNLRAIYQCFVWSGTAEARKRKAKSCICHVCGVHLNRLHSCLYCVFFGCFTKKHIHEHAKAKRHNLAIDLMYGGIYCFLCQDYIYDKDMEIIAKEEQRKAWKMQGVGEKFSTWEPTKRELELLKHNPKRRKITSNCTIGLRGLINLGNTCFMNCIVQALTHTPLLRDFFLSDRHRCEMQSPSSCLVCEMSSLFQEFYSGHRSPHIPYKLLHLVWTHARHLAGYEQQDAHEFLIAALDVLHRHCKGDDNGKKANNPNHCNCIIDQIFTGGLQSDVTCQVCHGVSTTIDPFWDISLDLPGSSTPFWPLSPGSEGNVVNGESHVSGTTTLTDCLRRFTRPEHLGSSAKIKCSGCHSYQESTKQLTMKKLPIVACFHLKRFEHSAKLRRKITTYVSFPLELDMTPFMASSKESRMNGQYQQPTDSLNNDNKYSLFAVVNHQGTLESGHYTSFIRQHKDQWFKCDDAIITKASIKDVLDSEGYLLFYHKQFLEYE
Outline: as §1

USP24 = USP24 (UniProt Q9UPU5)
Chain of USP24 (Q9UPU5 whole entry): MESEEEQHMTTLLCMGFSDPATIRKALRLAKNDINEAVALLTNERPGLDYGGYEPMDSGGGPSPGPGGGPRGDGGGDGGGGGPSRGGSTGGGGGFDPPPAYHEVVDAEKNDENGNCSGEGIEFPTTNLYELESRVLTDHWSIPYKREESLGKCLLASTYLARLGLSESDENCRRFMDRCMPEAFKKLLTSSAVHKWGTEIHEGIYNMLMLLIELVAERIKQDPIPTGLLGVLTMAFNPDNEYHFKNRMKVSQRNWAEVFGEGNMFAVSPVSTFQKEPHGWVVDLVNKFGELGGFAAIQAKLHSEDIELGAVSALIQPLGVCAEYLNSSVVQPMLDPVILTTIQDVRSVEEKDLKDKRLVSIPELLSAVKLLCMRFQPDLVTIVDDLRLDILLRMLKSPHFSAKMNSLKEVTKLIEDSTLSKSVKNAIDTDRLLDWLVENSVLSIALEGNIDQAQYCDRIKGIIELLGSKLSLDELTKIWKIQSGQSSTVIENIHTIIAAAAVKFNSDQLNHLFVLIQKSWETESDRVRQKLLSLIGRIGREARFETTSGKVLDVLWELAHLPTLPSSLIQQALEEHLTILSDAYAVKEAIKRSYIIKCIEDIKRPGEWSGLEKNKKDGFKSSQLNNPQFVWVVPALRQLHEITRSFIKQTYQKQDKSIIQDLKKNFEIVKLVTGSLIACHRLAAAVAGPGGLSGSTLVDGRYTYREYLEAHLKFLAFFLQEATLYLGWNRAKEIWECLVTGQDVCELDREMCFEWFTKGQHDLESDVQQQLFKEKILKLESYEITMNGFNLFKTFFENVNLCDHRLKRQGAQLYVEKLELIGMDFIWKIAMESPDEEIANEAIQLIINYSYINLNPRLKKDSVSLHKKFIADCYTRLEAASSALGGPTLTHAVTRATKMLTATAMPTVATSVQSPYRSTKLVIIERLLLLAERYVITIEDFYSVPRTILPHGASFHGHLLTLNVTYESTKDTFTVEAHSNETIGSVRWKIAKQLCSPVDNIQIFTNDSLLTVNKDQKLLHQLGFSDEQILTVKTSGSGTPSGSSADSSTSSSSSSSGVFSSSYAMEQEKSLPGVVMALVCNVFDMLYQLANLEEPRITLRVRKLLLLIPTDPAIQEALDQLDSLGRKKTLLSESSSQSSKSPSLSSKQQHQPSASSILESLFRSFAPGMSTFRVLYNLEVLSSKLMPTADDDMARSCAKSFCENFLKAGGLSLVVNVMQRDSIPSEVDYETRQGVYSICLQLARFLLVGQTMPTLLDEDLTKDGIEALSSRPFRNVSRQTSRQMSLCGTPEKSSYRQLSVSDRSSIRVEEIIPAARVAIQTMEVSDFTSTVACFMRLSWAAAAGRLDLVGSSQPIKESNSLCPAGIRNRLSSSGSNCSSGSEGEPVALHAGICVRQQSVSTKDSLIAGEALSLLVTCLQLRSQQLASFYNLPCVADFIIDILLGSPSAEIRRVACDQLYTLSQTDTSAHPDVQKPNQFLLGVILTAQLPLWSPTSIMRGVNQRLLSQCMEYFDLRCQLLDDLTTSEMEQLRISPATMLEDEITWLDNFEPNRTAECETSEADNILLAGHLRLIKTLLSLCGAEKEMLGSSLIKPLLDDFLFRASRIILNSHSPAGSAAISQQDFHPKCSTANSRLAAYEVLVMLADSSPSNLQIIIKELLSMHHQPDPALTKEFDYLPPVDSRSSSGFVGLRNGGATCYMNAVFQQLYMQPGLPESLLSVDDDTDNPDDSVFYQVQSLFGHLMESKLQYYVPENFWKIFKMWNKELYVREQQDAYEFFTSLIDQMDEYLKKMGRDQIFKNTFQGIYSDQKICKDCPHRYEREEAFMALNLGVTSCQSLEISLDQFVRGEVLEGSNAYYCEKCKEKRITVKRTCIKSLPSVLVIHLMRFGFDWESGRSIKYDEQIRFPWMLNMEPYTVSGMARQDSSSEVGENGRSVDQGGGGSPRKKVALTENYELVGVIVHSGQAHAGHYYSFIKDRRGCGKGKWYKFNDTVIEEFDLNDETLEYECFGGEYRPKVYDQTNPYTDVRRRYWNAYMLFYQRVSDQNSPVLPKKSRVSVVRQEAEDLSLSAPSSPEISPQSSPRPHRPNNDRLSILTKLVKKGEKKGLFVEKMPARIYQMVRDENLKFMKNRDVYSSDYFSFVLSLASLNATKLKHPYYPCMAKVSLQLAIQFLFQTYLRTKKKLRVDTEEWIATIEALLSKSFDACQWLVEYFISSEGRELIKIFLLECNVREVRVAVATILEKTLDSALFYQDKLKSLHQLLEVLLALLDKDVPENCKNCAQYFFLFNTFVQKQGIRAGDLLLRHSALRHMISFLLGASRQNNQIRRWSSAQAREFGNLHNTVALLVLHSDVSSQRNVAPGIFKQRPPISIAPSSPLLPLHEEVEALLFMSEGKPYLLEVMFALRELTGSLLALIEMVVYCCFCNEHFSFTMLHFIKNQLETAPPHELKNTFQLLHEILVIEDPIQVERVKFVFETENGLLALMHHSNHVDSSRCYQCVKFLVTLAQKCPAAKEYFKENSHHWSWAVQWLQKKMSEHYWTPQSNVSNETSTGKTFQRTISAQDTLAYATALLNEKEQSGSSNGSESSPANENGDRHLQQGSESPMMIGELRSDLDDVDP
Outline: as §1

USP25 = target: T3, USP25 (UniProt Q9UHP3)
T3 sequence (whole entry): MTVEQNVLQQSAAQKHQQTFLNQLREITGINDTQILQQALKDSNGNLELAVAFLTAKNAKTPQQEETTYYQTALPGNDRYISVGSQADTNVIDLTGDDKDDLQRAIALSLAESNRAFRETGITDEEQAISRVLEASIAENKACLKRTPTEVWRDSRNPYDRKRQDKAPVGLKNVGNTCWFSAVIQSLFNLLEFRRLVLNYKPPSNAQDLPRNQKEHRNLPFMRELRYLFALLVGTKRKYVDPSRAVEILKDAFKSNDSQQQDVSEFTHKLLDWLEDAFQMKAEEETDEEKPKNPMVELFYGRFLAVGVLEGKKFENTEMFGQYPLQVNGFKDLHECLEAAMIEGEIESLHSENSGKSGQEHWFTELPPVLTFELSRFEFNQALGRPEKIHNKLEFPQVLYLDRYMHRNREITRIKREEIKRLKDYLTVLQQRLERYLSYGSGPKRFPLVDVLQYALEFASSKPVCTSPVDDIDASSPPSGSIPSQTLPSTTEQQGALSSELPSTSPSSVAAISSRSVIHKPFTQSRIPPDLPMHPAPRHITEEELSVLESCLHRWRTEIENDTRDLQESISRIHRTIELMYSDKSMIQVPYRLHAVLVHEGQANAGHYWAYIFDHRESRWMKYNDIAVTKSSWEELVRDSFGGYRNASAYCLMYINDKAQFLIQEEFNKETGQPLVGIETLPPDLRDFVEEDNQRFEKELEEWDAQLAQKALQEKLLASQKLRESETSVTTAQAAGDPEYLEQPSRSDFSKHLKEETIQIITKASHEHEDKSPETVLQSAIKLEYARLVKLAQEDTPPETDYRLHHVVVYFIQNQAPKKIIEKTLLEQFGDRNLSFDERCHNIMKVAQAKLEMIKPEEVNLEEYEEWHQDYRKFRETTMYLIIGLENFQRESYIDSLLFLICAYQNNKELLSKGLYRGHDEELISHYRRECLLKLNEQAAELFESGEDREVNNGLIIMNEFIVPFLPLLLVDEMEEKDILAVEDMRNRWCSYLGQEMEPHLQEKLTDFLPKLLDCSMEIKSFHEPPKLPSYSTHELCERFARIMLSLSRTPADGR
Outline: as §1

USP28 = target: T4, USP28 (UniProt Q96RU2)
T4 sequence (whole entry): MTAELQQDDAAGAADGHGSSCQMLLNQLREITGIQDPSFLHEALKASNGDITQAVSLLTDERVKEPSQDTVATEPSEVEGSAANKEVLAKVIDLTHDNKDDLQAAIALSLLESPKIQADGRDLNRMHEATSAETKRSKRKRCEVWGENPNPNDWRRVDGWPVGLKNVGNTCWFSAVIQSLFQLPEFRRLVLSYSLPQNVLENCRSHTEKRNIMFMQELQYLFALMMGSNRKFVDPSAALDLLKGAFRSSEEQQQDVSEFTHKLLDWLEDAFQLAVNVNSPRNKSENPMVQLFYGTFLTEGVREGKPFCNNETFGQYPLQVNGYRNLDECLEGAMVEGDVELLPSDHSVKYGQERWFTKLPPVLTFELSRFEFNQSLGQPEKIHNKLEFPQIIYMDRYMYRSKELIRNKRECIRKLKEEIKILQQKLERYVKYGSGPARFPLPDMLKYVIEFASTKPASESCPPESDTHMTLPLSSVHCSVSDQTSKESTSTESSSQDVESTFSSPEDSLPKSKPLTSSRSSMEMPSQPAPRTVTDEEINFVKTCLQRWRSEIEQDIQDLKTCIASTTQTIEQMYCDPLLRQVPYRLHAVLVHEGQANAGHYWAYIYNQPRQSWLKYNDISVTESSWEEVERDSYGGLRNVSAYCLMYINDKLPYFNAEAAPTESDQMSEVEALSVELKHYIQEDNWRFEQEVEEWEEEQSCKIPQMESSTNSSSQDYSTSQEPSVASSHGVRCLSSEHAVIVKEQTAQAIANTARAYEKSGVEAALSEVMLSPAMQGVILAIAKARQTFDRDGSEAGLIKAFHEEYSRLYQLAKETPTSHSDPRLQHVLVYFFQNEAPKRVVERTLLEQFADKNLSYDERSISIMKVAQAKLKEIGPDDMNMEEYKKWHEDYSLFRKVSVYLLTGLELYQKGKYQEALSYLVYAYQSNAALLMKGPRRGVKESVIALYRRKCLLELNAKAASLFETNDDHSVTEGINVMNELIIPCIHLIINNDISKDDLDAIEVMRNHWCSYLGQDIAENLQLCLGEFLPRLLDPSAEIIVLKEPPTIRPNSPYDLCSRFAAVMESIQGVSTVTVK
Outline: as §1

Measured: log2 ratio of Biotin-Ahx-Ub-VS probe labelling

O=C(CCl)N1CCCCC12CCOCC2
inactive: USP19 -0.481 | USP22 -0.332 | USP24 -0.606 | USP25 -0.341 | USP28 -0.65
